Here are results for seven compounds from PubChem BioAssay.

Molecules are shown by their SMILES. Several values for one entry are separate records, joined by “and”; a condition that tells them apart may be missing. Equal entries are not always repeated. Activity calls are given as the source filed them. Unless noted, how the calls were made is not given here.

The nature of assay [1]: compounds binding Alexa647 anti-His antibody – biochemical, small-molecule microarray, 635 nm fluorescence, artefact control for SMM control protein annotation, primary screen (AID 1128).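 Further: score merges feature fluorescence with signal-to-noise for each printed compound spot.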 The conditions noted are these: higher = more signal.
Assay [2] has as its system Human papillomavirus type 1a E7 protein (residues 1-88). As to the kind of experiment: HPV1a E7 small-molecule binders, primary screen, biochemical, small-molecule microarray, residues 1-88, 635 nm (AID 1129). The conditions noted are these: small-molecule microarray binding, fluorescence 635 nm; higher = more signal.
Assay [3] concerns the target Focal adhesion kinase 1 (Homo sapiens) (UniProt Q05397). As to the kind of experiment: PTK2 protein binding on printed compound slides – biochemical, small-molecule microarray, 635/667 nm fluorescence, BSA, DTT, primary screen (AID 1130).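 Further: composite of spot emission at 667 nm and signal to noise over triplicate slides.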 The note with it: 635 nm fluorescence, higher = more signal.
In assay [4] the test system is Fibrinogen (Alexa647-labelled). As to the kind of experiment: Alexa647-fibrinogen binding to printed small molecules – biochemical, small-molecule microarray, 635/667 nm fluorescence, artefact control for SMM control-protein annotation, profiling panel (AID 1131).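 Further: z-score merges 667 nm fluorescence with per-spot signal-to-noise over triplicate slides.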 The note with it: fibrinogen-A647 binding fluorescence, higher = more signal.
Assay [5] has as its target Follistatin (Homo sapiens) (UniProt P19883). In words: FST protein binding to printed compounds – biochemical, small-molecule microarray, 635/667 nm fluorescence, primary screen (AID 1132). The note with it: 635 nm fluorescence, higher = more signal.
In assay [6] the target is Fibroblast growth factor 2 (Homo sapiens) (UniProt P09038). As to the kind of experiment: basic fibroblast growth factor binding to printed compounds – biochemical, small-molecule microarray, 635/667 nm fluorescence, primary screen (AID 1133). The conditions noted are these: FGF2, fluorescence 635/667, higher = more signal.
The nature of assay [7]: JC-1 mitochondrial potential readout, lung cancer cells – cell-based, A549, JC-1 fluorescence, basal, 24 h, 100 nL, profiling panel (AID 1138).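 Further: A549 lung adenocarcinoma cells under basal conditions with no added stimulus; test concentration not given here.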 The conditions noted are these: higher = more signal.
The subject of a further assay is Lefty1. As to the kind of experiment: Lefty1 protein binding to printed compounds – biochemical, small-molecule microarray, 635/667 nm fluorescence, primary screen (AID 1139). The note with it: fluorescence 635/667, higher = more signal.
Assay [8] concerns wheat germ agglutinin (Triticum aestivum), Alexa647-labelled. As to the kind of experiment: Alexa647-WGA lectin binding to printed small molecules – biochemical, small-molecule microarray, 635/667 nm fluorescence, artefact control for SMM control-protein annotation, profiling panel (AID 1140).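 Further: score merges 667 nm feature emission with signal to noise over triplicate slides.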 The note with it: WGA-A647 binding, 635 nm fluorescence, higher = more signal.
In assay [9] the target is Luciferin 4-monooxygenase (Photinus pyralis) (UniProt P08659). As to the kind of experiment: inhibition of purified Photinus pyralis luciferase – biochemical, luminescence, purified enzyme, 2006 set, primary screen (AID 1141).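 Further: cell-free assay with purified firefly luciferase at 100 ng per well in PBS; test concentration not given here.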 The note with it: purified firefly luciferase, SteadyGlo luminescence, 30 min; higher = more signal, called active from +8 up or from −8 down.
Assay [10] has as its system Wnt5a (protein binding on small-molecule microarray). As to the kind of experiment: small molecules binding Wnt5a protein – biophysical, small-molecule microarray, 635/667 nm fluorescence, primary screen (AID 1142).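 Further: fluorescence read at 667 nm with signal to noise per printed feature.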 The conditions noted are these: 635 nm fluorescence, higher = more signal.
The nature of assay [11]: ATP-based viability of Huh7 replicon cells – cell-based, CellTiter-Glo luminescence, basal, 48 h, cytotoxicity control for HCV replication inhibitor project, primary screen (AID 1143).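 Further: Huh7 hepatoma cells carrying a hepatitis C replication reporter with no stimulus; test concentration not given here.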 The conditions noted are these: higher = more signal, called active from +8 up or from −8 down. (A replicon is a self-replicating genome or part of one, used to study replication in cells.)
Assay [12] is described as follows: Pseudomonas biofilm growth suppression – PAO1 strain, BacTiter-Glo luminescence, LB-PBS, primary screen (AID 1144). The note with it: P. aeruginosa PAO1 biofilm, 12 h, higher = more signal.
A short description of assay [13]: basal CRE-LacZ reporter activity in PC12 – cell-based, unstimulated, primary screen (AID 1145). The note with it: no forskolin, luminescence, 4.5 h, higher = more signal, called active from +8 up or from −8 down.
Assay [14] can be described thus: forskolin-driven CRE-LacZ activity in PC12 – cell-based, CRE-LacZ reporter, forskolin-stimulated, primary screen (AID 1146).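 Further: PC12 cells with 6xCRE LacZ reporter stimulated by forskolin 10 µM; beta-galactosidase reporter signal reflecting CREB driven transcription.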 The note with it: luminescence, 4.5 h, higher = more signal, called active from +8 up or from −8 down.
Assay [15] has as its target Streptavidin (Streptomyces avidinii) (UniProt P22629). As to the kind of experiment: compounds binding control protein streptavidin – biophysical, small-molecule microarray, 635/667 nm fluorescence, artefact control for SMM compound annotation, primary screen (AID 1147).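 Further: signal reflects streptavidin binding to arrayed compounds as a control protein.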 The note with it: higher = more signal.
Assay [16] is described as follows: probe aInhba binding on compound microarray – biochemical, small-molecule microarray, 635/667 nm fluorescence, primary screen (AID 1148).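 Further: score merges 667nm spot fluorescence with signal-to-noise for antibody binding to printed compounds.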 The conditions noted are these: higher = more signal.
Assay [17] concerns the target Torsin-1A (Homo sapiens) (UniProt O14656). As to the kind of experiment: TOR1A wild-type binding on microarray – cell lysate, small-molecule microarray, lysate, 635/667 nm, primary screen (AID 1149). The note with it: COS7 hTOR1A-WT lysate, 635 nm fluorescence, higher = more signal.
Assay [18] has the same target. As to the kind of experiment: torsin A mutant lysate binding on microarrays – cell lysate, small-molecule microarray, COS7 lysate, 635/667 nm fluorescence, primary screen (AID 1150).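 Further: score pools 667 nm emission and signal to noise measuring lysate protein binding.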 The note with it: COS7 hTOR1A mutant lysate, 635 nm fluorescence, higher = more signal.
Assay [19] has as its system Sonic hedgehog protein (Shh). In words: Sonic hedgehog microarray binding compounds – biochemical, small-molecule microarray, 635/667 nm fluorescence, primary screen (AID 1151).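 Further: Shh protein binding to compounds spotted on small-molecule microarray slides; score combines spot fluorescence intensity with signal-to-noise across triplicate slides.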 The conditions noted are these: 635 nm fluorescence, higher = more signal.

Sequence of Focal adhesion kinase 1 (Homo sapiens) (Q05397 whole entry, looked up): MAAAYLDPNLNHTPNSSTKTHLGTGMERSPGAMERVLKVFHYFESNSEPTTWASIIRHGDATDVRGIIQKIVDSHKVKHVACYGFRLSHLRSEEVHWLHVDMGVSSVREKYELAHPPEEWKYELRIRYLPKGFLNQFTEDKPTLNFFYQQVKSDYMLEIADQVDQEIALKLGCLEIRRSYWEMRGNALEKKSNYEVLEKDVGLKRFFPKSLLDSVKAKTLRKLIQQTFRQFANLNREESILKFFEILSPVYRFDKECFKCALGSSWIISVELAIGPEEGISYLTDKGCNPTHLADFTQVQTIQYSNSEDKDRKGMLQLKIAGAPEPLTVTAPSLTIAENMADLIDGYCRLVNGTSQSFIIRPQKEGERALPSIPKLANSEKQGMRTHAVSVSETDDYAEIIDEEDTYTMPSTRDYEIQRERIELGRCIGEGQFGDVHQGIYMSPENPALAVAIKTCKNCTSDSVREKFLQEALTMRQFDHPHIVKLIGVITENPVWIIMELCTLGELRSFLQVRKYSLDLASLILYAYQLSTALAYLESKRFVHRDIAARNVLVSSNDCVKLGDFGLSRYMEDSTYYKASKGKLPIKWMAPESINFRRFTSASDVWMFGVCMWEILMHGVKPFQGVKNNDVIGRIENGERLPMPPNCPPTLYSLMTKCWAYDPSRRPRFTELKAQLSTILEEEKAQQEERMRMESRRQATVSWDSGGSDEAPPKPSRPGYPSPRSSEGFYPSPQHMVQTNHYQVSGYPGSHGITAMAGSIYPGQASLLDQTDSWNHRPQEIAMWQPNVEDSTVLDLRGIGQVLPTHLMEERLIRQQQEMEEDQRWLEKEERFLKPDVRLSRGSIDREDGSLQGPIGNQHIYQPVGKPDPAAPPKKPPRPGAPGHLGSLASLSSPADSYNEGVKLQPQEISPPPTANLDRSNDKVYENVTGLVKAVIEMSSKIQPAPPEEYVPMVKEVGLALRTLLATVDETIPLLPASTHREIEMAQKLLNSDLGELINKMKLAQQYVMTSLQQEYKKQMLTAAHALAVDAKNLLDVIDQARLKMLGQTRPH
Sequence of Follistatin (Homo sapiens) (P19883 whole entry, looked up): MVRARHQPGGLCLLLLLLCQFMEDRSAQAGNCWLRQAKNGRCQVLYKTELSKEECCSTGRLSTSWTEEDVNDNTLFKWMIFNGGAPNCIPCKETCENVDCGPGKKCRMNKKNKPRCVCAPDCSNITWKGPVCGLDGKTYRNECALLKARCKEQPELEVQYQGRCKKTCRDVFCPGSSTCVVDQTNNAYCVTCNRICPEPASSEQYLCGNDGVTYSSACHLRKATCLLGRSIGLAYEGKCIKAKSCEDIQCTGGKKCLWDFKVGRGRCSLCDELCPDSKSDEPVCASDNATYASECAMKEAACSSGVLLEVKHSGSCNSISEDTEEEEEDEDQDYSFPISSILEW
Sequence of Luciferin 4-monooxygenase (Photinus pyralis) (P08659 whole entry, looked up): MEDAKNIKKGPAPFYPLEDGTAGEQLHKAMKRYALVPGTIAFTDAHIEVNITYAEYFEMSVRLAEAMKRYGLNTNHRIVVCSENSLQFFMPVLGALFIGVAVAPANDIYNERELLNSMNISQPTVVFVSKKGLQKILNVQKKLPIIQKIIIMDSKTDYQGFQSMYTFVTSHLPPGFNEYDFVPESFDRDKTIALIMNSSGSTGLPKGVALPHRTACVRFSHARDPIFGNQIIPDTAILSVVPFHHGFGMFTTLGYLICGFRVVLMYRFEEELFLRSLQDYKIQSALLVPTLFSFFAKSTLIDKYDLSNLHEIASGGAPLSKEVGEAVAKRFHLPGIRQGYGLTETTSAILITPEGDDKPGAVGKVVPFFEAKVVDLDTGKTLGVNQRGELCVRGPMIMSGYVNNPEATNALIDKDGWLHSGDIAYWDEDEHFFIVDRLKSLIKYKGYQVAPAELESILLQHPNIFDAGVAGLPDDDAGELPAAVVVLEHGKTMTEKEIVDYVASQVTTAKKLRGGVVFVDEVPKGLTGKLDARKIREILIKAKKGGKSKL
Sequence of Streptavidin (Streptomyces avidinii) (P22629 whole entry, looked up): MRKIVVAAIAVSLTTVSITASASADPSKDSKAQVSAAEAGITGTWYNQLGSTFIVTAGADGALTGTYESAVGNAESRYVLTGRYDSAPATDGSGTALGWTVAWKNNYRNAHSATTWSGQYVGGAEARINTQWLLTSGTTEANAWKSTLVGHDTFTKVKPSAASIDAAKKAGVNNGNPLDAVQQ
Sequence of Torsin-1A (Homo sapiens) (O14656 whole entry, looked up): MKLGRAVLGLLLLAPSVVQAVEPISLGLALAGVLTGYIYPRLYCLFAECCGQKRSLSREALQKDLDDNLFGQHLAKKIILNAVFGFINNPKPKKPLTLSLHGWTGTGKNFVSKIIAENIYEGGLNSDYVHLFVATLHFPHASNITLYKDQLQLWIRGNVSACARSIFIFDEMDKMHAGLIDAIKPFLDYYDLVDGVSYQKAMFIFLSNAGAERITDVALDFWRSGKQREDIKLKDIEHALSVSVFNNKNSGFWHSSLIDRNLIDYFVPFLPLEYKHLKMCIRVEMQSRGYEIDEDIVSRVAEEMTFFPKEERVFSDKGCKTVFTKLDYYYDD
Sequence of Fibroblast growth factor 2 (Homo sapiens) (P09038 whole entry, looked up): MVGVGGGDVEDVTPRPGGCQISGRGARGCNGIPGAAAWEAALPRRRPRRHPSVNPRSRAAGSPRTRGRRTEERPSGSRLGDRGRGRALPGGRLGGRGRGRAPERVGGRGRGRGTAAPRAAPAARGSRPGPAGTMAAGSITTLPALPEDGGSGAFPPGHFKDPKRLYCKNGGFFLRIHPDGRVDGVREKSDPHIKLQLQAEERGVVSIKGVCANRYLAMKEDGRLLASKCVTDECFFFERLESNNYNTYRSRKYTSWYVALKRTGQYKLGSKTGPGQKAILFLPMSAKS

With `CC(C)[Si]1(C(C)C)OCc2cc(C3CC3)nc(CCc3ccccc3)c21`, the composite z-score in [1] is -0.363 and -0.0162; in [2], -0.868 and 0.316; in [3], -0.177 and -0.249; in [4] it was -0.582 and 0.111; in [5], 0.0259 and 0.303; in assay [6], -0.329 and 0.0149. In addition, the composite z-score in the assay with Lefty1 is -0.237 and 0.22; in [8], -0.269 and 0.0131; in [10], -0.106 and 0.243; in [15], 0.0746 and 0.209; in [16], -0.0986 and -0.205; in the assay with Torsin-1A (Homo sapiens) [17], -0.483 and 0.207. In addition, the composite z-score with Torsin-1A (Homo sapiens) [18] is -1.29 and 0.401; in assay [19], -0.447 and 0.221. Besides, the z-score is -0.323 and -1.45 in assay [7]; -0.324 (inactive) and 0.744 (inactive) in [9]; 0.412 (inactive) and -0.432 (inactive) in [11]; -0.37 (inactive) and 0.125 (inactive) in assay [12]; 0.0035 (inactive) and 0.148 (inactive) in [13]; -0.271 (inactive) and -0.0043 (inactive) in assay [14].
Regarding `C#CCCCON=C1C[C@@H](O)[C@@H](O)[C@@H]2[C@@H]3C(=O)N(C4CCCCC4)C(=O)[C@@H]3CC[C@H]12`, the composite z-score in assay [1] is 1.31; in [2] it was 1.1; in assay [3], 0.498; in assay [4] it was 0.962; in assay [5], -0.0195; in assay [6], 0.0951. In addition, the composite z-score is 0.112 in the assay on Lefty1; 0.698 in assay [8]; -0.176 in [10]; 1.03 in assay [15]; -0.101 in assay [16]; 1.06 with Torsin-1A (Homo sapiens) [17]. Also, the composite z-score with Torsin-1A (Homo sapiens) [18] was 0.0924; in assay [19], -0.105. Moreover, the z-score in assay [7] was 0.83; in assay [9] it was -1.01 (inactive); in assay [11], -0.379 (inactive); in assay [12] it was 0.353 (inactive); in [13] it was -0.474 (inactive); in assay [14], -0.236 (inactive).
Turning to `COc1ccc(COC(=O)NN=C2C[C@@H](O)[C@@H](O)[C@@H]3[C@@H]4C(=O)N(C(C)(C)C)C(=O)[C@@H]4CC[C@H]23)cc1`, the composite z-score in [1] is 1.34; in assay [2] it was 0.797; in [3], 0.0704; in [4], 0.816; in [5] it was 0.126; in assay [6] it was 0.699. The composite z-score in the assay with Lefty1 was 0.281; in [8] it was 0.0873; in assay [10], -0.0647; in assay [15], -0.199; in assay [16] it was -0.151; with Torsin-1A (Homo sapiens) [17] it was 0.656. Also, the figures for the composite z-score (in the assay with Torsin-1A (Homo sapiens) [18]; in [19]) were -0.178 and 0.352, respectively. Moreover, the z-score in assay [7] was 0.453; in assay [9], -1.08 (inactive); in [11] it was -1.47 (inactive); in assay [12], 0.439 (inactive); in assay [13] it was 0.876 (inactive); in assay [14], 0.479 (inactive).
In the case of `C=C[C@@H](C)[C@@H](O)c1ccc(O)c2ccccc12`, the composite z-score is -0.46 and 0.408 in assay [1]; -1.07 and -0.498 in assay [2]; -0.221 and -0.422 in assay [3]; -1.54 and 0.509 in assay [4]; 0.105 and 0.431 in assay [5]; -0.162 and -0.329 in [6]. Besides, the composite z-score was -0.863 and -0.286 with Lefty1; -1.19 and 0.506 in assay [8]; 0.0168 and -0.729 in assay [10]; -1.28 and -0.645 in [15]; -0.304 and -0.278 in assay [16]; -1.2 and -1.52 with Torsin-1A (Homo sapiens) [17]. Also, the composite z-score with Torsin-1A (Homo sapiens) [18] was -1.14 and -0.798; in assay [19] it was -0.103 and 0.297. The z-score was 0.287 and -0.728 in assay [7]; -1.48 (inactive) and -0.181 (inactive) in assay [9]; 0.61 (inactive) and -1.13 (inactive) in [11]; -0.647 (inactive) and -0.589 (inactive) in assay [12]; 2.68 (inactive) and -0.3 (inactive) in assay [13]; 3.22 (inactive) and 5.31 (inactive) in [14].
In the case of `C=CCN(CCCC)C(=O)C(c1cccs1)N(C(=O)/C=C\C(=O)O)c1ccc(CCO)cc1` (stereo not given), the composite z-score in [1] is 1.25 and -2.52; in assay [2], -0.505 and -1.38; in assay [3], -0.504 and -1.21; in assay [4], -1.08 and -1.59; in assay [5], -1.43 and -2.34; in assay [6] it was -1.47 and -2.18. Moreover, the composite z-score was -1.58 and -2.71 in the assay with Lefty1; 0.266 and -2.25 in [8]; -0.118 and -0.341 in assay [10]; -0.874 and -1.49 in [15]; -0.195 and -0.331 in assay [16]; -1.2 and -3.21 with Torsin-1A (Homo sapiens) [17]. The composite z-score is -2.35 and -1.52 in the assay with Torsin-1A (Homo sapiens) [18]; -0.463 and -1.18 in assay [19]. For the same compound, the z-score in assay [7] was 0.65 and 0.624; in assay [9] it was -2.48 (inactive) and -2.8 (inactive); in assay [11], 0.197 (inactive) and 0.617 (inactive); in assay [12], -0.568 (inactive) and 0.123 (inactive); in assay [13] it was -0.0818 (inactive) and 0.195 (inactive); in assay [14], -0.21 (inactive) and -0.185 (inactive).
With `C=C[C@@H](C)[C@H](O)c1ccc(O)c2ccccc12`, the composite z-score was -0.181 and 1.87 in assay [1]; -0.7 and -1.54 in assay [2]; 0.825 and -0.491 in assay [3]; 0.837 and -0.449 in assay [4]; 1.31 and 0.663 in assay [5]; 1.14 and 0.0819 in [6]. Also, the composite z-score was 0.948 and -0.871 in the assay on Lefty1; 0.0825 and -0.52 in assay [8]; -0.419 and -0.647 in assay [10]; -0.984 and -0.766 in assay [15]; -0.224 and -0.233 in assay [16]; -0.595 and -0.309 with Torsin-1A (Homo sapiens) [17]. In addition, the composite z-score in the assay with Torsin-1A (Homo sapiens) [18] is -0.518 and -0.45; in assay [19], 1.96 and 0.17. Moreover, the z-score was -0.832 and -0.689 in assay [7]; 0.546 (inactive) and 0.338 (inactive) in [9]; -2.11 (inactive) and 0.366 (inactive) in assay [11]; -0.14 (inactive) and -0.671 (inactive) in assay [12]; 0.441 (inactive) and -0.272 (inactive) in assay [13]; -0.349 (inactive) and 0.556 (inactive) in assay [14].
For the compound `C=CCN(CCCC)C(=O)C(c1cccs1)N(CCOCCO)C(=O)/C=C\C(=O)O` (stereo not given), the composite z-score in assay [1] is -0.542 and 1.17; in [2], -1.01 and 0.222; in assay [3] it was -0.552 and 0.468; in assay [4], -2.44 and -1.32; in assay [5] it was -1.31 and -0.249; in assay [6], -1.01 and -0.379. Further, the composite z-score is -0.727 and -0.409 in the assay with Lefty1; -0.667 and -0.193 in assay [8]; -0.582 and -0.146 in assay [10]; -0.915 and -0.578 in assay [15]; -0.0313 and -0.0791 in [16]; -0.289 and 0.536 with Torsin-1A (Homo sapiens) [17]. In addition, the composite z-score with Torsin-1A (Homo sapiens) [18] was 1.73 and -0.144; in assay [19], -0.127 and -0.197. Also, the z-score was 0.0562 and 0.567 in assay [7]; -0.417 (inactive) and -0.714 (inactive) in [9]; -0.259 (inactive) and -0.0074 (inactive) in assay [11]; -0.801 (inactive) and -0.86 (inactive) in [12]; -0.891 (inactive) and 0.0564 (inactive) in [13]; -0.43 (inactive) and -0.359 (inactive) in assay [14].
